# The antibiotic and cytotoxicity screens of Wong et al. (2023)
# In all, about 39,000 compounds went through this assay and about 3,300 (8.5%) were called active. This excerpt belongs to a sample that is enriched for actives.
# Test system: HepG2
# Test: cytotoxicity call (relative viability < 0.9)
# Settings: 10 µM
row,Structure (SMILES),cytotoxicity call
1,C[C@H]1CN([C@@H](C)CO)C(=O)CCCn2cc(nn2)CO[C@@H]1CN(C)C(=O)Nc1ccc(C(F)(F)F)cc1,inactive
2,C[C@@H]1CN([C@@H](C)CO)C(=O)CCCn2cc(nn2)CO[C@@H]1CN(C)C(=O)C1CC1,inactive
3,Cn1cnc(S(=O)(=O)N[C@H]2CC[C@H](CC(=O)NCC3CC3)O[C@@H]2CO)c1,inactive
4,C[C@@H]1CN([C@@H](C)CO)C(=O)Cc2cc(NC(=O)Nc3ccc(C(F)(F)F)cc3)ccc2O[C@H]1CN(C)Cc1ccc(Oc2ccccc2)cc1,inactive
5,C[C@@H]1CN([C@@H](C)CO)C(=O)Cc2cc(NC(=O)NC3CCCCC3)ccc2O[C@H]1CN(C)Cc1ccc(C(F)(F)F)cc1,inactive
6,Cc1noc(C)c1S(=O)(=O)Nc1cccc2c1O[C@H](CN(C)Cc1ccncc1)[C@H](C)CN([C@@H](C)CO)C2=O,inactive
7,C[C@@H]1CN([C@@H](C)CO)C(=O)c2cc(NS(=O)(=O)c3ccc(F)cc3)ccc2O[C@@H](C)CCCCO[C@H]1CN(C)C(=O)C1CCCCC1,inactive
8,C[C@@H]1CN([C@@H](C)CO)C(=O)c2c(c3ccccc3n2C)-c2ccccc2CO[C@H]1CN(C)S(=O)(=O)c1ccc(Cl)cc1,active
9,C[C@@H]1CN([C@@H](C)CO)C(=O)c2cccc(NS(C)(=O)=O)c2O[C@H]1CN(C)S(=O)(=O)c1cn(C)cn1,inactive
10,C[C@H]1CN([C@@H](C)CO)C(=O)c2cc(NC(=O)Nc3ccc(C(F)(F)F)cc3)ccc2O[C@@H]1CN(C)Cc1ccc(Cl)c(Cl)c1,inactive
11,O=C(CN1CCOCC1)NCC[C@H]1CC[C@H](NS(=O)(=O)c2ccc(Cl)cc2)[C@@H](CO)O1,inactive
12,C[C@H]1CN([C@@H](C)CO)C(=O)Cc2cc(NC(=O)Nc3cccc4ccccc34)ccc2O[C@@H]1CN(C)Cc1ccc2c(c1)OCO2,inactive
13,C[C@@H]1CCCCO[C@@H](CN(C)S(C)(=O)=O)[C@@H](C)CN([C@H](C)CO)C(=O)c2cc(NS(C)(=O)=O)ccc2O1,inactive
14,C[C@H](CO)N1C[C@H](C)[C@@H](CN(C)C(=O)c2cnccn2)Oc2ncc(/C=C/c3ccccc3)cc2C1=O,inactive
15,C[C@@H]1CN([C@H](C)CO)S(=O)(=O)c2ccc(C#CCN(C)C)cc2O[C@H]1CN(C)C(=O)c1ccccc1F,inactive
16,O=C(O)c1cc(O)c2cccc(O)c2n1,inactive
17,C[C@@H]1CN([C@H](C)CO)C(=O)c2cc(NC(=O)C3CC3)ccc2O[C@@H]1CN(C)S(=O)(=O)c1cn(C)cn1,inactive
18,C[C@H](CO)N1C[C@H](C)[C@@H](CN(C)Cc2ccc(Oc3ccccc3)cc2)Oc2c(NC(=O)Nc3cccc4ccccc34)cccc2C1=O,active
19,C[C@@H]1CCCCO[C@H](CN(C)Cc2ccccc2)[C@H](C)CN([C@H](C)CO)C(=O)c2cc(NC(=O)Nc3ccc(C(F)(F)F)cc3)ccc2O1,active
20,C[C@H]1CCCCO[C@H](CN(C)S(=O)(=O)c2ccc(F)cc2)[C@@H](C)CN([C@@H](C)CO)C(=O)c2cc(NC(=O)Cc3ccccc3)ccc2O1,inactive
21,C[C@@H]1CN([C@H](C)CO)C(=O)c2cc(NC(=O)Nc3ccc4c(c3)OCO4)ccc2O[C@@H](C)CCCCO[C@H]1CN(C)Cc1ccc2c(c1)OCO2,inactive
22,C[C@@H]1CCCCO[C@@H](CN(C)Cc2ccc(C(=O)Nc3ccccc3N)cc2)[C@@H](C)CN([C@H](C)CO)C(=O)c2cc(NC(=O)Cc3ccccc3)ccc2O1,inactive
23,C[C@H](CO)N1C[C@H](C)[C@H](CN(C)S(=O)(=O)c2cn(C)cn2)Oc2cc(C#Cc3ccccc3)ccc2S1(=O)=O,inactive

row,Structure (SMILES),cytotoxicity call
1,CN[C@H]1[C@@H](O[C@H]2[C@@H](O[C@H]3[C@@H](O)[C@@H](O)[C@@H](NC(=N)N)[C@@H](O)[C@@H]3NC(=N)N)O[C@@H](C)[C@@]2(O)C=O)O[C@@H](CO)[C@@H](O)[C@@H]1O.CN[C@H]1[C@@H](O[C@H]2[C@@H](O[C@H]3[C@@H](O)[C@@H](O)[C@@H](NC(=N)N)[C@@H](O)[C@@H]3NC(=N)N)O[C@@H](C)[C@@]2(O)C=O)O[C@@H](CO)[C@@H](O)[C@@H]1O.O=S(=O)(O)O.O=S(=O)(O)O.O=S(=O)(O)O,inactive
2,Cc1ccc(S(=O)(=O)Nc2ccc3c(c2)C(=O)N([C@H](C)CO)C[C@@H](C)[C@@H](CN(C)CC2CCCCC2)OCCCC[C@H](C)O3)cc1,active
3,CCCCCCO[C@H](C)c1c(c/2[nH]c1/C=C/1\N=C(/C=C/3\NC4=C(CC(=O)C4=C3C)C3=N/C(=C2)[C@@H](C)[C@@H]3CCC(=O)O)C(=C1C)CC)C,active
4,C[C@@H]1CN([C@H](C)CO)C(=O)c2cc(NC(=O)NC3CCCCC3)ccc2O[C@H]1CN(C)Cc1ccc(-c2ccccc2)cc1,inactive
5,C[C@H]1CCCCO[C@@H](CN(C)S(=O)(=O)c2ccccc2)[C@@H](C)CN([C@@H](C)CO)C(=O)c2cc(NC(=O)Nc3ccccc3)ccc2O1,inactive
6,C[C@@H]1CCCCO[C@@H](CN(C)C(=O)CCC(F)(F)F)[C@H](C)CN([C@H](C)CO)C(=O)c2cc(NC(=O)NC3CCCCC3)ccc2O1,inactive
7,Cc1c(-c2ccc(C(N)=O)c3[nH]c4cc(C(C)(C)O)ccc4c23)cccc1-n1cnc2ccccc2c1=O,active
8,CN(C)CCCCNC(=O)[C@H]1C[C@H]2C(=O)NCC(=O)N2[C@H]1c1cccc(OCCO)c1,inactive
9,CN(C)C(=O)c1cc2c(c(-c3cccc(/C=C/c4ccccc4)c3)n1)[C@H](CCO)N([S@@](=O)C(C)(C)C)C2,inactive
10,C[C@@H]1CN([C@@H](C)CO)C(=O)Cc2cc(NC(=O)Nc3ccc(F)cc3)ccc2O[C@H]1CN(C)CC1CCCCC1,inactive
11,COCc1cc(C)nc2n[nH]c(N)c12,active
12,C[C@H](CO)N1C[C@H](C)[C@@H](CN(C)C(=O)Nc2cccc3ccccc23)OCCCC[C@H](C)Oc2ccc(NC(=O)CCC(F)(F)F)cc2C1=O,active
13,COc1ccc(C#Cc2cnc3c(c2)C(=O)N([C@H](C)CO)C[C@H](C)[C@H](CN(C)S(=O)(=O)c2cccc(F)c2)O3)cc1OC,inactive
14,COc1ccc(CN(C)C[C@@H]2Oc3ccc(NC(=O)Nc4cccc5ccccc45)cc3CC(=O)N([C@H](C)CO)C[C@H]2C)cc1,inactive
15,C[C@H](CO)N1C[C@H](C)[C@H](CN(C)Cc2ccc(-c3ccccc3)cc2)Oc2ccc(NS(=O)(=O)c3cccs3)cc2C1=O,inactive
16,C=CCC[C@@H](Cc1ccc(F)cc1)C(=O)OC[C@@H](Cc1ccccc1)NC(=O)[C@H](CC=C)CC(=O)N[C@@H](CO)Cc1ccccc1,inactive
17,C[C@@H]1CCCCO[C@H](CN(C)Cc2ccncc2)[C@H](C)CN([C@@H](C)CO)C(=O)c2cc(NC(=O)Nc3ccc4c(c3)OCO4)ccc2O1,inactive
18,COc1ccc(CCNC(=O)[C@@H]2c3ccccc3C(=O)N(Cc3ccccc3OC)[C@H]2c2ccc(CO)cc2)cc1,inactive
19,C[C@H](CO)N1C[C@H](C)[C@@H](CN(C)Cc2ccc(Cl)c(Cl)c2)Oc2c(NS(=O)(=O)c3ccc(Cl)cc3)cccc2C1=O,inactive
20,C[C@@H]1CN([C@@H](C)CO)C(=O)Cc2cc(NC(=O)Nc3ccccc3)ccc2O[C@H]1CN(C)Cc1ccc(-c2ccccc2)cc1,active
21,C[C@@H]1CN([C@@H](C)CO)C(=O)Cc2cc(NS(C)(=O)=O)ccc2O[C@H]1CN(C)C(=O)NC1CCCCC1,inactive
22,Cc1noc(C)c1S(=O)(=O)N(C)C[C@H]1Oc2ccc(NS(=O)(=O)c3cn(C)cn3)cc2CC(=O)N([C@@H](C)CO)C[C@H]1C,inactive
